# Results taken from PubChem BioAssay (NCATS).
# Inconclusive results are not listed. Unmarked numbers belong to inactive results. Calls of active or inactive are those of the source. Calls follow the shape of the full dose curve.
# Biological target: Peroxisome proliferator-activated receptor delta (Homo sapiens) (UniProt Q03181)
# Experiment: qHTS assay for small molecule agonists of peroxisome proliferator-activated receptor delta signaling (AID 588534);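 also: 0% = DMSO basal wells and 100% = positive control agonist at 10 µM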
# Conditions: HEK293T PPARdelta-UAS-bla, beta-lactamase ratio, 18 h; series mostly up to 76.7 µM; activation: at the top concentration
# Method in brief: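 Cells carrying a PPAR-delta beta-lactamase reporter were treated with compounds for 18 h at 37 °C in agonist mode. CCF4 fluorescence was read after 2 h; EC50 and efficacy from Hill fits.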
# Peroxisome proliferator-activated receptor delta (Homo sapiens), sequence (Q03181 whole entry, looked up): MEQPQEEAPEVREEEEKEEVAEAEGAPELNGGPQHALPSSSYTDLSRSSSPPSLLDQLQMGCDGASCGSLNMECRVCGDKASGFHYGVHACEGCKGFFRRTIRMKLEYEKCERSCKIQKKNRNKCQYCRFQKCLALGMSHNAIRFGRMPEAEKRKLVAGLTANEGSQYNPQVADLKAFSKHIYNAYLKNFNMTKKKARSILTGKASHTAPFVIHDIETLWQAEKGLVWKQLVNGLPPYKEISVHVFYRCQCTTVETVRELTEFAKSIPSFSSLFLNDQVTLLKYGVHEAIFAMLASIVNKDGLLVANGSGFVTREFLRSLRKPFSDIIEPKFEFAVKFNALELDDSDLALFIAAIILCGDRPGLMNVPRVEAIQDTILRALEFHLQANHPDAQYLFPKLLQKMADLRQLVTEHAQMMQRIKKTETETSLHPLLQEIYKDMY
Compound,activation [%],outcome
C=C(C)C(=O)OCCCCCCCCCCCC,4.53,–
CCCCN(CCCC)CCCC,-2.53,–
CC(=O)Nc1ccc(C)cc1,-7.13,–
CN(C)c1nc(=O)n(C2CCC(O)CC2)c(=O)n1C (centres undefined),2.35,–
Cc1ccc(N(C)C)cc1,-5.09,–
CC(=O)c1ccc([N+](=O)[O-])cc1,13.9,–
C=C(C#N)C(=O)OCC,0.705,–
COc1cc(-c2ccc(N=C=O)c(OC)c2)ccc1N=C=O,9.31,–
Cc1cccc2sc(N)nc12,2.52,–
O=C(O)c1ccc(C(=O)O)c(C(=O)O)c1,3.02,–
Brc1cc(Oc2cc(Br)c(Br)c(Br)c2Br)c(Br)c(Br)c1Br,–,inactive
CCCCCCCCCCCCCO,-5.16,–
c1ccsc1,0.747,–
CCN(Cc1cccc(S(=O)(=O)O)c1)c1ccc(C(=C2C=CC(=[N+](CC)Cc3cccc(S(=O)(=O)[O-])c3)C=C2)c2ccccc2)cc1,-6.62,–
O=C1OC2(c3cc(Br)c(O)c(Br)c3Oc3c2cc(Br)c(O)c3Br)c2c(Cl)c(Cl)c(Cl)c(Cl)c21,-13.2,–
NC(=O)c1cccc([N+](=O)[O-])c1,5.16,–
Nc1cccc2c(=O)[nH][nH]c(=O)c12,4.68,–
ICCc1ccccc1,2.06,–
NC(N)=O,8.47,–
Cc1ccc(S(=O)(=O)N=C=O)cc1,6.34,–

Compound,activation [%],outcome
CCc1ccccc1,-0.0958,–
CC12CCC(CC1=O)C2(C)C (centres undefined),–,inactive
CCCCCCCCC,10.7,–
CO[Si](CCCNCCN)(OC)OC,5.98,–
CCC=O,8.01,–
C=C(C)C(=O)OCCN(C)C,-0.589,–
CC/C=C/C#N,15.1,–
CCCC(=O)OC(=O)CCC,–,inactive
Cc1cccc(C(=O)O)c1[N+](=O)[O-],6.01,–
CCCCCCCCCCCCCC(=O)OC,3.31,–
O=C1NC(=O)c2cc([N+](=O)[O-])ccc21,-3.27,–
CCOc1cccc(N)c1,16.1,–
CCCCCCC=O,3.7,–
CCOC(C)(C)C,-0.734,–
Fc1ccccc1,10.2,–
C=CCCCC,3.86,–
COC(=O)c1ccccc1C(=O)O,-3.32,–
O=[N+]([O-])c1ccc(F)cc1F,-1.74,–
CCCCCCCCCCCCCCC1CO1 (centres undefined),–,inactive
